Shown are actives, neighbours in structure and some others; about 2.4% of the full set was active somewhere.
CHRM1 PAM: human M1 muscarinic receptor positive allosteric modulators, primary screen, CHO-K1 cells, Fluo-8 calcium fluorescence, 1536-well; activation, % at 3 µM; CHO-K1 hM1, ACh EC20; 0% = ACh EC20, 100% = maximal ACh; Muscarinic acetylcholine receptor M1 (Homo sapiens), P11229; 360,000 compounds, 0.088% hits; in the data active = activation above about 19%, passing the limit was not always enough
Target sequence (P11229 whole entry, looked up): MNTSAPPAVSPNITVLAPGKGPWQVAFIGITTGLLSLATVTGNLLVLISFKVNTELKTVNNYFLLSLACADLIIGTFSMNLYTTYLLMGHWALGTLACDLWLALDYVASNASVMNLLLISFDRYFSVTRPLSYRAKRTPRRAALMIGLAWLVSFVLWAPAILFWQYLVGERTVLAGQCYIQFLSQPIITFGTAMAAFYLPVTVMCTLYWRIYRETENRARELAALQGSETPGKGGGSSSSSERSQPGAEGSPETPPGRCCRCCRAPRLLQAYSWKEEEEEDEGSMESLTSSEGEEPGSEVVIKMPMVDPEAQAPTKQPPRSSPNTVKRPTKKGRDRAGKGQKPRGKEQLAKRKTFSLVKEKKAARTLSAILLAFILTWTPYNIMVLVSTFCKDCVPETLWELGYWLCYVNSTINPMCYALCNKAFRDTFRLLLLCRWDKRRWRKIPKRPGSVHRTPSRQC
M1 ag: human M1 muscarinic receptor agonists, primary screen, Fluo-8 calcium fluorescence, CHO-K1 cells, HTS | Muscarinic acetylcholine receptor M1 (Homo sapiens), P11229 | CHO-K1 hM1, agonist mode; 0% DMSO, 100% acetylcholine EC100 | activation, % at 3 µM | 360,000 compounds, 0.33% hits | AID 588814, 2011;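 active = activation above the run's mean compound activation plus 3 SD, cut at about 16% in these data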;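 note: peak over basal fluorescence ratio within a 140 s kinetic read after compound addition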
M1 antag: human M1 muscarinic receptor antagonists, primary screen, CHO-K1 cells, Fluo-8 calcium fluorescence, 1536-well. Muscarinic acetylcholine receptor M1 (Homo sapiens), P11229. CHO-K1 hM1, ACh EC80 antagonist. inhibition, % at 3 µM. 360,000 compounds, 1.3% hits. AID 588852, 2011;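 active = percent inhibition above its own plate's cutoff, namely the mean of that plate's compound wells plus 3 SD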;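 note: peak over basal fluorescence ratio during 140 s after agonist addition; 0% = ACh EC80 plus DMSO and 100% = DMSO alone without agonist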
CHO-K1 Ca PAM: nonselective calcium activators in parental CHO-K1 cells, primary screen, counter-screen for M1 PAM project, cell-based, Fluo-8 calcium fluorescence, full deck, 1536-well. AID 602247, 2012. activation, % at 3 µM. 360,000 compounds, 0.02% hits. ATP EC20; 0% at ATP EC20, 100% at ATP max;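 active = activation above the run cutoff, the mean activation of all test compounds plus 3 SD, cut at about 40% in these data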;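 note: peak over basal fluorescence ratio in a 140 s read after ATP addition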
CHO-K1 Ca ag: counter-screen for M1 agonists: effect in parental CHO-K1 cells. Fluo-8 calcium fluorescence; scaled to maximal ATP response, vehicle zero. activation, % at 3 µM. 360,000 compounds, 0.48% hits; in the data active = activation above about 15%;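 note: untransfected CHO-K1 host cells lacking M1 receptor as counterscreen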
CHO-K1 Ca antag: counter-screen for M1 antagonists: effect in parental CHO-K1 cells. ATP-induced calcium, Fluo-8 fluorescence. inhibition, % at 3 µM. 360,000 compounds, 0.6% hits;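 active = inhibition above a per-plate cutoff, the plate's mean sample inhibition plus 3 SD, cut at about 24% in these data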;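 note: 0% = DMSO plus EC80 ATP and 100% = DMSO alone without ATP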
Starred values were filed as active, the others as inactive; . = no result given.

SMILES | CHRM1 PAM | M1 ag | M1 antag | CHO-K1 Ca PAM | CHO-K1 Ca ag | CHO-K1 Ca antag
Cc1ccc(-c2nnn(CC(=O)N(CC(=O)NC3CCCC3)c3cccc(F)c3)n2)o1 | 11 | -1 | -7 | -18 | 1 | -11
CSc1cccc(NC(N)=O)c1 | 4 | -3 | -6 | 3 | 0 | 1
Cc1ccc(S(=O)(=O)CC(c2ccccc2)N2CCOCC2)cc1 (stereo not drawn) | 4 | -2 | -10 | -1 | 0 | 4
O=C(Nc1cccc(C(=O)NC2CC2)c1)c1ccc(Cl)c(S(=O)(=O)N2CCOCC2)c1 | -7 | -3 | 13 | -9 | 3 | -4
COc1ccc(Cc2nnc(NC(=O)c3ccc(F)cc3)s2)cc1OC | -1 | -2 | 1 | -18 | 0 | 29*
O=C(/C(=C/c1ccc(Cl)cc1)c1nc2ccccc2[nH]1)c1cccs1 | -36 | -11 | 94* | 4 | 2 | -11
COc1cccc(C(=O)NCC(c2ccc3c(c2)OCO3)N2CCN(c3ccc(F)cc3)CC2)c1 (stereo not drawn) | -26 | -7 | 28* | -12 | 1 | 0
CC(=O)c1cccc(S(=O)(=O)N2CCCC(c3nc4c(nnn4Cc4ccccc4Cl)c(=O)[nH]3)C2)c1 (stereo not drawn) | 3 | -11 | -5 | -16 | -1 | 12
N#CC1=C(N)OC2=C(C(=O)CCC2)C1c1cc2c(cc1Cl)OCO2 (stereo not drawn) | 7 | -7 | -8 | -24 | 0 | 24*
O=C1/C(=C\c2cccc([N+](=O)[O-])c2O)SC(=S)N1Cc1ccccc1 | 8 | 0 | -7 | -20 | 1 | -9
Cc1ccc(/C=C2\C(=O)NC(=O)N2C)o1 | 10 | -2 | 0 | 10 | 0 | 4
CCN(CC)CC#CC(OC)(c1ccccc1)c1ccccc1 | -38 | -16 | 100* | -1 | 0 | -3
CCOC(=O)c1c(NC(=O)CN2C(=O)NC3(CCCCC3C)C2=O)sc(C)c1CC (stereo not drawn) | 0 | 0 | 3 | -16 | 23* | 16
NS(=O)(=O)c1ccc(NC(=S)Nc2ccc(OCc3ccccc3)cc2)cc1 | 4 | -7 | -1 | 5 | 0 | 4
CC(C)(C)CC(=O)Nc1ccc(-c2cn3cccnc3n2)cc1 | 1 | -2 | 5 | 9 | 5 | -3
COC(=O)c1cc(S(=O)(=O)N2CCN(c3cccc(C)c3C)CC2)c[nH]1 | -21 | 0 | 34* | -3 | 8 | 13
CC1CCN(CCCCOc2ccc(C(=O)c3ccccc3)cc2)CC1 | -24 | -3 | 55* | 11 | 1 | -5
CCCC(O)(CCN1CCOCC1)c1ccc(Br)cc1 (stereo not drawn) | -28 | -7 | 78* | 7 | 0 | -15
COc1cc2cc(C(=O)NCCc3c[nH]c4ccccc34)c(N)nc2cc1OC | . | . | . | -10 | 19* | 22
OCC1(Cc2ccccc2)CCN(Cc2ccc(-c3ccco3)cc2)CC1 | -6 | -1 | 20 | 23 | 2 | -14
CCCCCn1c(=S)[nH]c2cc(C(=O)N3CCN(C(=O)OCC)CC3)ccc2c1=O | -3 | -10 | -1 | 11 | 2 | -3
CC(=O)Oc1ccc(C)cc1-n1nc2ccccc2n1 | 4 | -2 | 2 | -5 | 0 | 24*
CCOC(=O)Cc1csc(NC(=O)c2cc(-c3ccncc3)nc3ccccc23)n1 | -15 | -2 | 36* | 0 | 6 | -7
C(=C\c1ccccc1)/CN1CCN(C(c2ccnc3ccccc23)c2nnnn2-c2ccc3c(c2)OCCO3)CC1 (stereo not drawn) | -9 | -6 | -16 | 3 | 1 | -19
Cc1ccc(C(=O)Nc2cccc3[nH]c(C(F)(F)F)nc23)cc1 | 5 | 1 | -10 | 0 | 17* | -1
SMILES | CHRM1 PAM | M1 ag | M1 antag | CHO-K1 Ca PAM | CHO-K1 Ca ag | CHO-K1 Ca antag
CC(C)(C)NC(=O)NC(=O)COC(=O)CCC1CCCC1 | -8 | -2 | -8 | 10 | 2 | -14
O=C1CCCN2N=C(SCC(=O)Nc3cccc(C(F)(F)F)c3)SC2=N1 | -12 | -3 | 27* | -11 | 15 | 26*
Cc1cccc(CNC(=O)C2CCC(=O)N(C3CC3)C2)c1 (stereo not drawn) | -4 | -2 | 6 | -16 | 0 | 1
CN(Cc1ccccc1)S(=O)(=O)c1ccc(NS(=O)(=O)Cc2ccccc2)cc1 | -15 | -4 | 30* | -9 | 2 | 22
CN(CC(=O)Nc1c(Cl)cccc1Cl)C(=O)CNC(=O)c1ccc2ccccc2c1 | 14 | -1 | -11 | 0 | 2 | 2
Cn1cc(CNC(=O)CC2C(=O)NCCN2CC(C)(C)C)cn1 (stereo not drawn) | 15 | 3 | 4 | -10 | 0 | 10
CCCOC(=O)C1=C(C)NC2=C(C(=O)CCC2)C1c1ccc(N(C)C)cc1 (stereo not drawn) | -25 | -10 | 26* | 8 | -1 | 2
CC(C)c1ccc(NC2CCCN(C(=O)CCc3cnn(C)c3)C2)cc1 (stereo not drawn) | -1 | -2 | 0 | -1 | 0 | 4
Cc1csc2c(N3CCN(C(=S)Nc4ccc(F)cc4F)CC3)ncnc12 | -15 | 23* | 38 | -8 | 23* | 16
COc1cc(CCC(=O)NNC(=O)c2cccc(Cl)c2)cc(OC)c1OC | 20 | 2 | -19 | 7 | 0 | 3
CCN(CC)c1ccc(C2C(C(=O)OCCOC)=C(C)NC3=C2C(=O)CCC3)cc1 (stereo not drawn) | -18 | -9 | 24 | 23 | 0 | -10
COc1ccc(CNC(=O)CCCNC(=O)c2ccc(Cl)cc2)cc1OC | 8 | 0 | -7 | 19 | 0 | -1
COCCOC1CCN(C(=O)c2cc(COc3ccc(-n4cncn4)cc3)on2)CC1 | 3 | -1 | -4 | -3 | 1 | -1
CCCCN1C(=O)C(CC(=O)NCc2cccs2)CC(C(=O)N(C(C)C)C(C)C)=C1C (stereo not drawn) | 7 | -5 | -16 | 13 | 0 | -9
CC(=O)c1ccc(C(=O)NC2CCCN(Cc3ccccc3F)C2)cc1 (stereo not drawn) | 8 | -1 | -13 | 7 | 0 | -12
CCc1nc2c(OCC3COc4ccccc4O3)cccn2c1N(C)C(=O)c1cccc(OC)c1 (stereo not drawn) | 1 | -4 | -8 | 1 | 3 | -6
COc1ccc(CCNC(=O)c2ccc3c(c2)N(Cc2ccccc2)CCS3)cc1OC | -14 | 1 | 39* | 18 | 8 | -4
CCn1c(SCc2cccc(OC)c2)nc2ccccc2c1=O | -4 | -6 | -1 | 2 | 0 | -24
c1ccc(-c2ccccc2OCCCCN2CCCCC2)cc1 | -26 | -11 | 32* | 18 | 7 | -6
O=C(NCCC1CCCCN1S(=O)(=O)c1ccc(Cl)cc1)C(=O)NCCN1CCOCC1 (stereo not drawn) | 4 | -8 | -5 | 2 | 1 | -5
Cc1ccc(S(=O)(=O)Nc2ccc(NC(=O)c3c(F)c(F)c(F)c(F)c3F)cc2)cc1 | -4 | 24* | 22 | 15 | 15 | -7
COc1cccc(-c2cc(C(=O)N3CCN(c4ncccn4)CC3)c3ccccc3n2)c1 | -11 | 0 | 45* | -11 | 4 | 34*

Screening data from PubChem BioAssay.
